Source: PubChem
A selection: hits, their analogues and other compounds. The true share with any hit is near 2.2%.
S2 tox: cell viability loss in ATXN counter-screen; S2 cells (HEK-293 line with an ATXN2-luciferase reporter) viability, CellTiter-Fluor protease fluorescence, 24 h; 400,000 tested, 0.49% active; Potency, µM (highest dose often 56.7 µM), actives largely listed as cytotoxic; note: potency is the fitted concentration of half-maximal effect; nearly all actives have a fitted effect of over 40% in size
TGFb inhibitor: TGF-b pathway inhibition | HepG2 CAGA-GFP TGF-b/SMAD3 reporter, GFP fluorescence, 18 h; TGF-beta stimulated, 500 pg/mL final | Potency, µM (highest dose often 46.1 µM), inactives show top-dose activity, negative = inhibition, actives largely listed as inhibitors | 410,000 tested, 1.2% active; note: potency is the fitted concentration of half-maximal effect; % is set by controls: 0 for no effect and ±100 for the full control effect; nearly all actives have a fitted effect of over 65% in size
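TGF-beta reporter screen: HEPG2 CAGA-GFP, 1% FBS, 500 pg/mL TGF-beta final, 18 h; per-cell GFP summed per well; curves fitted and categorized by class.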
mIDH1 inhibitor: inhibitors of human mutant IDH1 R132H. Potency, µM (titrated, usually from 76.6 µM), inactives show top-dose activity change, negative = inhibition, usual class: inhibitors. IDH1-R132H enzyme, NADPH consumption, diaphorase/resazurin fluorescence. O75874. 390,000 tested, 0.093% active; note: potency is the fitted concentration of half-maximal effect; % is set by controls: 0 for no effect and ±100 for the full control effect; nearly all actives have a fitted effect of over 65% in size
Target sequence (O75874 whole entry R132H, stated change not applied): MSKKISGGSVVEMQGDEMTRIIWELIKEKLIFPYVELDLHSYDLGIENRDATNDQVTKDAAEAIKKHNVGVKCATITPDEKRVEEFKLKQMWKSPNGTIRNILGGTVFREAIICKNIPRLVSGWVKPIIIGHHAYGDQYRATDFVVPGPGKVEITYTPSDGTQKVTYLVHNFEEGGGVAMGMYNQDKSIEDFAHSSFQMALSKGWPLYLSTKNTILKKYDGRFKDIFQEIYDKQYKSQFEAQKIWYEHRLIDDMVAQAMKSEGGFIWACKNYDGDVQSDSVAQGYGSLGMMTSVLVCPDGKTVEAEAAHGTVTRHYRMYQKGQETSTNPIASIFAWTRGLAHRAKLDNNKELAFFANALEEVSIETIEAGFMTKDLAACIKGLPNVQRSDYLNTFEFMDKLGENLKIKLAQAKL
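IDH1-R132H (0.5 ug/mL) preincubated 30 min with compound, then NADPH (0.016 mM) and alpha-KG (2 mM) added; 80 min at RT, pH 7.5. Remaining NADPH coupled via diaphorase/resazurin to fluorescence (540/590 nm); concentration-response curves normalized to no-enzyme control.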
HepG2 tox: HepG2 cytotoxicity, counter-screen for TGF-b inhibitors; HepG2 CAGA-GFP viability, ATP luminescence, 18 h; AID 588856; Potency, µM (highest dose often 46.1 µM), for the others: at the top dose activity change, negative = cytotoxicity, hits mostly cytotoxic; 410,000 tested, 0.76% active; note: potency is the fitted concentration of half-maximal effect
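CellTiter-Glo luminescence gave cytotoxicity after 18 hours at 37 degrees C. The cells were HepG2 CAGA-GFP in 1% FBS DMEM, stimulated with 500 pg/mL TGF-beta after compound addition. %Activity was normalised to no-cell wells (complete cell-killing) and DMSO (no toxicity), and curves were fitted and classified.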
LDHA block: LDHA (human) enzyme inhibition | P00338 | purified LDHA, NADH/diaphorase-resazurin fluorescence; active compounds read low | activity change, % (values are at about 110 or 230 µM) | 480,000 tested, 0.15% active; in the data active = activity change below about -30%; inconclusive = mostly about -25% to -30%;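 note: plate controls were DMSO wells for no effect and wells without enzyme for full effect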
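Resorufin fluorescence (ex540/em590), read at 0 and 20 min after diaphorase/resazurin addition, reports the NADH left after a 5 min room-temperature reaction of 2 nM human LDH5 with 0.06 mM NADH and 0.2 mM pyruvate.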
ATXN2 expr inh: ATXN2 expression inhibition; 360,000 tested, 0.72% active; HEK-293 ATXN2-luciferase reporter, luminescence, 24 h; Potency, µM (series often up to 57 µM), without a hit: at the highest dose activity change, negative = inhibition, most hits filed as inhibitors; note: potency is the fitted concentration of half-maximal effect; % is set by controls: 0 for no effect and ±100 for the full control effect; nearly all actives have a fitted effect of over 55% in size
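qHTS (up to 57 uM final) was run with 24 h compound exposure of reporter cells at 37 °C. Each well was multiplexed: SteadyGlo luminescence measured ATXN2-luciferase expression after a fluorogenic Gly-Phe-AFC viability readout (25 uM final).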
IDH1 autofl: counter-screen for mutant IDH1 inhibitors: fluorescence interference | shares compounds with mIDH1 inhibitor | Resorufin detection reagent fluorescence interference, cell-free | inhibition of signal, % at 51.2 µM | 750 tested, under 10 active | AID 623980;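 note: 0% = wells with normal resorufin and full inhibition = wells lacking resorufin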
IDH1 WT: selectivity of mutant IDH1 inhibitors: human wild-type IDH1; 750 tested, 9% active; WT IDH1 enzyme, NADPH diaphorase/resazurin fluorescence; AID 623995; shares compounds with mIDH1 inhibitor; Potency, µM (titrated, usually from 115 µM), for the others: top-dose activity change, negative = inhibition, hits mostly inhibitors;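 note: potency is the fitted concentration of half-maximal effect; 0% = full WT IDH1 enzyme control and full inhibition = no enzyme wells; nearly all actives have a fitted effect of over 55% in size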
Target sequence (O75874 whole entry, looked up): as the sequence (O75874 whole entry R132H, stated change not applied) above, with H132R counted along it
mIDH1 confirm: confirmation of human mutant IDH1 inhibitors; shares compounds with mIDH1 inhibitor; IDH1 R132H enzyme, NADPH diaphorase/resazurin fluorescence; Potency, µM (doses to about 76.6 µM), inactives show top-dose activity change, negative = inhibition, most hits filed as inhibitors; 750 tested, 83% active; note: potency is the fitted concentration of half-maximal effect; nearly all actives have a fitted effect of over 50% in size
Starred values were filed as active, the others as inactive; i = inactive; ? = inconclusive; / = no result given; [ ] = dose if it differs, or a comment. Unless noted, calls come from the whole dose curve; as a rule, active = well fitted curve in the direction sought with a large enough effect; inconclusive = small, poorly fitted or top-dose-only effect, or another doubt; inactive = no such curve, though single readings can be large; an effect the other way counts as inactive or inconclusive.

SMILES | S2 tox | TGFb inhibitor | mIDH1 inhibitor | HepG2 tox | LDHA block | ATXN2 expr inh | IDH1 autofl | IDH1 WT | mIDH1 confirm
NS(=O)(=O)c1ccc(CNC(=O)C(Cc2ccccc2)NS(=O)(=O)c2ccccc2F)cc1 (configuration not stated) | i | -12% | 1% | -11% | 2 | / | / | / | /
COc1ccc(N(C(=O)C2COc3ccccc3O2)C(C(=O)NC2CCCCC2)c2ccccc2)cc1OC (configuration not stated) | ? | 8% | 5.2µM* | -2% | -14 | 0% | 4 | 4% | 2.8µM*
COc1cc(-c2nnc(NC(=O)CCS(=O)(=O)c3ccc(F)cc3)o2)cc(OC)c1OC | ? | ? | 5% | 3% | -1 | 86% | / | / | /
CCOc1ccc(-c2cc3nc(C4CCN(C(=O)OC(C)(C)C)CC4)c(C(=O)O)cn3n2)cc1 | ? | -11% | 16µM* | -30% | -1 | 11% | 4 | 79µM* | 14µM*
Cc1cc(C(=O)CCl)c(C)n1-c1cccc(S(=O)(=O)N2CCOCC2)c1 | / | ? | ? | -109% | -4 | -18%[11.3 µM] | 3 | -2% | 40µM*
CC(C)c1nnc(NC(=O)c2nc(S(=O)(=O)Cc3ccccc3)ncc2Cl)s1 | ? | ? | 3% | i | 3 | ? | / | / | /
Cc1ccc(C(C(=O)NC2CCCC2)N(Cc2ccc3c(c2)OCO3)C(=O)Cc2cccs2)cc1 (configuration not stated) | i | ? | -5% | -34% | -9 | 5% | / | / | /
COc1c2c(nc3ccccc13)O[C@H]([C@@](C)(O)CO)C2 | i | / | / | / | / | / | / | / | /
O=C1OC2(CCCC2)OC(=O)C1=Cc1c[nH]c2ccccc12 | i | -2% | 1% | -12% | -2 | 0% | / | / | /
Cc1ccc(-c2n[nH]c3c2C(c2ccccc2Cl)N(c2ccc(C(=O)O)cc2)C3=O)cc1 (configuration not stated) | ? | ? | 11µM* | 4% | -5 | ? | -11 | 35µM* | 7.1µM*
O=C(Nc1ccc(C(O)(C(F)(F)F)C(F)(F)F)cc1)c1ccccc1Cl | / | / | / | / | 3 | / | / | / | /
NC(N)=N/N=C\c1ccccc1 | / | / | / | / | -7 | / | / | / | /
O=c1[nH]c(/C=C/c2ccc([N+](=O)[O-])cc2)c([N+](=O)[O-])c(=O)[nH]1 | i | 9% | 46µM* | -5% | -2 | / | 7 | -9% | 32µM*
CSc1ccc(C2c3c(-c4ccccc4O)n[nH]c3C(=O)N2Cc2ccncc2)cc1 (configuration not stated) | / | ? | 40µM* | -31% | -5 | 0% | 0 | 4% | 28µM*
CCCC(=O)C1=C(c2cccc(OC)c2)N(C(=O)CCC)n2c(C)nnc2S1 | / | ? | 45µM* | -85% | 1 | / | -7 | 170% | 45µM*
